An excerpt weighted towards active compounds, which were near 1.3% of everything screened.
S1P2 agonist = S1P2 (human) receptor agonism. AID 729. 0.46% of 97,000 active. S1P2-expressing cell line, agonist reporter read-out. activation, % at 4.5 µM. O95136; in the data active = activation above about 16%
Target sequence (O95136 whole entry, looked up): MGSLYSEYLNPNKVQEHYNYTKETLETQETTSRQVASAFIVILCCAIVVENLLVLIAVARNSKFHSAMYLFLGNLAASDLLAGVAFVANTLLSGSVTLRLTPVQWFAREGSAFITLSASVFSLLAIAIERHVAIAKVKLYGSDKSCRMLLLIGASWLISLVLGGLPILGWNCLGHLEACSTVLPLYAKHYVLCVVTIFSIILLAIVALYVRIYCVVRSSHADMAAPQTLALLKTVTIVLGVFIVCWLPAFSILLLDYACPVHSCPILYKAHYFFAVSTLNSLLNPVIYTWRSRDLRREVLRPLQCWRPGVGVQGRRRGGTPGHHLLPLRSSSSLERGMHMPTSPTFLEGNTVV
GALR2 antag = blocks the human galanin receptor 2. GALR2-expressing cells, antagonist mode. inhibition, % at 4 µM. 0.39% of 140,000 active; in the data active = inhibition above about 27%;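 note: cells stimulated with galanin 1-16 at roughly its EC80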
Target sequence (O43603 whole entry, looked up): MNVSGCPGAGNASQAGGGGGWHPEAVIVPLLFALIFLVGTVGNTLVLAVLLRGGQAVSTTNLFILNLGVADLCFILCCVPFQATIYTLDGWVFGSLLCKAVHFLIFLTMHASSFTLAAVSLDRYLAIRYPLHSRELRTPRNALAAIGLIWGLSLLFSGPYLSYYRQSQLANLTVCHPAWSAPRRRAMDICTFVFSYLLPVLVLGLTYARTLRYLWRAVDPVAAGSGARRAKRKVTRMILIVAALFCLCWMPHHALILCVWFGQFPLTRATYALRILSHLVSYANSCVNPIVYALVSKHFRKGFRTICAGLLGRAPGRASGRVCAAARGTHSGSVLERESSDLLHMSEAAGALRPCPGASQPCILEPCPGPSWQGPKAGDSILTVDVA
S1P2 blocker = blocks the human S1P2 receptor | O95136 | cell-based S1P2 antagonist assay, inhibition at 5 uM | inhibition, % at 5 µM | 0.21% of 97,000 active; in the data active = inhibition above about 45%;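 note: CRE beta-lactamase reporter cells expressing human S1P2 stimulated with S1P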
GALR2 ag = agonists of human galanin receptor 2 (GALR2) | GALR2-expressing cells, agonist activation read-out | O43603 | 0.48% of 140,000 active | activation, % (test concentration not listed) | AID 803; in the data active = activation above about 5%, passing the limit was not always enough
Calb biofilm kill = kills Candida albicans biofilms; C. albicans biofilm + clotrimazole, Alamar Blue; inhibition, % at 6 µM; 0.14% of 85,000 active;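 active = inhibition above 20%; inactive = inhibition below 20%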;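 note: preformed 24 hr biofilms exposed to compound for 48 hr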
Phagocytosis inh = macrophage phagocytosis inhibition | J774A.1 macrophage IgG-bead phagocytosis, imaging | AID 1029 | inhibition, % at 5 µM | 0.07% of 110,000 active;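 active = inhibition above the mean of the plate negative controls plus 5 SD, cut at about 13% in these data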;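 note: phagocytic index as fraction of beads internalized from green versus red external bead signal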
Of the large screens only hits and unclear results are named; the others gave an inactive call; [ ] = remark or other dose.

COc1cccc(-c2nnc3n2N=C(c2cc(OC)ccc2OC)CS3)c1	none (no result: Calb biofilm kill, Phagocytosis inh)
Cc1cc(SCC#N)n2nc(C)c(-c3ccccc3)c2n1	S1P2 agonist 16
CCC(=O)c1cc2c(C)cc(=O)oc2c(C)c1O	S1P2 agonist 119.1 (no result: Calb biofilm kill)
Cc1ccc(-c2nnc3c4ccccc4c(C)nn23)cc1S(=O)(=O)N1CCN(C)CC1	none (no result: Phagocytosis inh)
CCn1c(C)cc(/C=C2\NC(=O)N(CC(=O)Nc3cccc(C)c3)C2=O)c1C	none (no result: Calb biofilm kill)
CCCC(=O)N1CCN(c2ccc(NC(=O)c3cc4ccccc4o3)cc2Cl)CC1	S1P2 blocker 76.2
COC(=O)c1scc(C)c1N/N=C(\C)c1ccc(F)cc1	none (no result: Phagocytosis inh)
CN(Cc1cc(=O)[nH]c2ccccc12)C(=O)c1ccccc1	none
CC1(C)CC(=O)C(C=Nc2ccc(O)cc2)=C(O)C1	none
CN(C)c1nc(NCc2ccccc2)nc(N/N=C/c2ccc3c(c2)OCO3)n1	none (no result: S1P2 agonist, S1P2 blocker, Calb biofilm kill)
Cc1noc(C)c1S(=O)(=O)N1CCC(C(=O)N2CCC(N3CCCCC3)CC2)CC1	Calb biofilm kill 22 (no result: S1P2 agonist, GALR2 antag, S1P2 blocker, GALR2 ag)
CCOC(=O)c1sc2nccc(N(C)C)c2c1N=CNOCc1ccccc1	none
Cc1ccc(-c2cc(-c3ccc(Cl)cc3)c(C#N)c(N)n2)o1	S1P2 agonist 19, GALR2 ag 13
CC(=O)Oc1c(C)cc(O)c2ccccc12	none
CSc1cc(-c2ccc(Cl)cc2)n(Cc2ccccc2)c(=O)c1C#N	GALR2 ag 438.3
COC(=O)c1c(N)n(CCCN2CCOCC2)c2nc3ccccc3nc12	none (no result: Phagocytosis inh)
CCCCCCC1CCC(C(=O)NC(CCSC)C(=O)NC(C(=O)OC)C(C)C)CC1 (stereo not drawn)	Calb biofilm kill 37
CCOC(=O)N1CCN(C(=O)CSc2nc3c(cnn3-c3ccc(Cl)cc3)c(=O)[nH]2)CC1	Calb biofilm kill 20.2 (no result: S1P2 agonist, S1P2 blocker)
Cn1c(Cl)c(/C=N/OC(=O)c2cccc(Cl)c2)c2ccccc21	none (no result: Calb biofilm kill)
CSc1cccc(NC(=O)CN(c2cccc(C)c2)S(C)(=O)=O)c1	none
O=C(CCc1ccccc1)NNC(=S)NC(=O)c1ccccc1	none (no result: Calb biofilm kill, Phagocytosis inh)
Cc1ccnc(SCC(=O)Nc2sc3c(c2C#N)CCCC3)n1	S1P2 blocker 47
Cc1nc(SCC(=O)Nc2ccc3c(c2)OCCO3)c2oc3ccccc3c2n1	S1P2 agonist 19 (no result: Phagocytosis inh)
CCCCCCCCCn1c2c(c(=N)c3c1CCC3)CCC2	S1P2 blocker 78.8 (no result: Phagocytosis inh)
COc1ccc(/C=N/Nc2snc(SC)c2C#N)cc1OC	GALR2 ag 5.1
COc1ccc(CCNC(=O)CCS(=O)(=O)c2cccc3nsnc23)cc1OC	none (no result: S1P2 agonist, S1P2 blocker)
Cc1ccc(-c2c(C(=O)N3CCOCC3)oc(=O)c3ccccc23)cc1	Calb biofilm kill 27
CCc1nc(SCC(=O)Nc2ccc3c(c2)OCCO3)c2oc3ccccc3c2n1	none (no result: Phagocytosis inh)
Cc1ccc(S(=O)(=O)N/N=C/c2cccc([N+](=O)[O-])c2)cc1	none (no result: S1P2 agonist, S1P2 blocker, Calb biofilm kill)
CC1CCN(C(=O)CN(c2ccc(Cl)c(C(F)(F)F)c2)S(C)(=O)=O)CC1	Phagocytosis inh 155
O=C(CSCCO)Nc1cccc2ccccc12	none
COc1ccc(N(CC(=O)N/N=C/c2ccc(-c3ccc([N+](=O)[O-])cc3)o2)S(=O)(=O)c2ccc(C)cc2)cc1Cl	S1P2 blocker 50.4 (no result: Calb biofilm kill)
COCCNC(=O)CSc1nc2cc(OC)c(OC)cc2c(=O)n1Cc1ccco1	none (no result: Phagocytosis inh)
Cc1ccc(OCCNC(=O)c2ccco2)cc1C	S1P2 agonist 50
CCCc1nn(-c2cc(Cl)ccc2OC)c2c1C(=O)CCC2	S1P2 agonist 59.1 (no result: Phagocytosis inh)
CCCCn1c(NC(=O)c2ccccc2Cl)c(C#N)c2nc3ccccc3nc21	GALR2 ag 7.3
Cc1cc(-n2c(C)cc(C(=O)CSc3ncnc4ccccc34)c2C)no1	S1P2 blocker 59.6
O=C(CCC(=O)N1CCc2ccccc21)Nc1ccccc1	S1P2 agonist 58
CCOc1ccc2cc(/C=C/C(=O)c3ccco3)c(Cl)nc2c1	GALR2 antag 32
CCS(=O)(=O)Nc1ccc(Cc2ccc(NS(=O)(=O)CC)cc2)cc1	none
CCCCCOC(=O)c1[nH]c2c(c1C)C(=O)CC(c1ccco1)C2 (stereo not drawn)	GALR2 antag 35.5 (no result: S1P2 agonist, S1P2 blocker, Calb biofilm kill, Phagocytosis inh)
CCc1cccc(C)c1NC(=O)CCCC(=O)O	none
O=C(Cn1nc(C(F)(F)F)c2c1CCCC2)NC1CCCC1	none (no result: Phagocytosis inh)
COc1ccc(NC2C=CS(=O)(=O)C2)c(OC)c1 (stereo not drawn)	Calb biofilm kill 24
CCN(CC)c1ccc2c(Cl)c(Br)c(=O)oc2c1	GALR2 antag 76.4, S1P2 blocker 103.0 (no result: Phagocytosis inh)
CCCCn1c(=O)c(Cc2ccccc2)c(O)c2ccccc21	none (no result: S1P2 agonist, S1P2 blocker)
CCOC(=O)c1sc2nccc(N(C)C)c2c1N=CNOCc1c(F)cccc1Cl	S1P2 agonist 32.9
c1ccc2[nH]c(CSc3ncnc4c3oc3ccccc34)nc2c1	S1P2 agonist 32 (no result: Phagocytosis inh)
CC1(C)CC(=O)C(C=Nc2ccc3cn[nH]c3c2)=C(O)C1	GALR2 antag 31.4
COc1cc2c(cc1OC)C(c1ccc(-c3ccccc3Cl)o1)=NCC2	S1P2 agonist 37
CCCNC(=O)c1c(N)n(-c2cc(OC)cc(OC)c2)c2nc3ccccc3nc12	GALR2 ag 14 (no result: S1P2 agonist, S1P2 blocker)
COc1cc(-c2nnc(COC(=O)CSc3cc(C)c4ccccc4n3)o2)cc(OC)c1OC	none
CCCCN1C(=O)Cc2c1nc(N)c1c(N)nc(N(CCC)CCC)c(C#N)c21	none (no result: Calb biofilm kill)
CC1(C)c2ccccc2N2CCC(=O)NC21/C=C/c1ccco1 (stereo not drawn)	GALR2 ag 6.1
CCOC(=O)N1CCN(C(=O)CSc2nc3c(cnn3-c3ccc(C)cc3)c(=O)[nH]2)CC1	none (no result: S1P2 agonist, GALR2 antag, S1P2 blocker, GALR2 ag, Phagocytosis inh)
CCOC(=O)C1=NN(c2ccc([N+](=O)[O-])cc2)CC1C(=O)OC (stereo not drawn)	none (no result: S1P2 agonist, S1P2 blocker, Calb biofilm kill)
COc1cc2c(cc1OC)C(c1ccc(-c3ccc(Cl)c(Cl)c3)o1)=NCC2	S1P2 agonist 19
Nn1c(SCC(=O)NC(=O)NCc2ccccc2)nnc1C1CC1	none
Cc1ccc(N=c2oc3cc(O)ccc3cc2C(N)=O)cc1	S1P2 agonist 17.2, GALR2 ag 42.5
COc1cc(/C=C/C(=O)Nc2nc3ccc(S(=O)(=O)N(C)C)cc3s2)cc(OC)c1OC	none (no result: S1P2 agonist, S1P2 blocker, Calb biofilm kill)
O=[N+]([O-])c1ccc(N/N=C/c2cn(-c3ccccc3)nc2-c2ccccc2)cc1	S1P2 blocker 67 (no result: Calb biofilm kill, Phagocytosis inh)
CC(=O)N1CCN=C1SCc1cccc(C(F)(F)F)c1	none (no result: Calb biofilm kill)
COc1ccc(Nc2nc(Nc3ccc(OC)cc3)nc(-n3[nH]c(=O)c(C)c3C)n2)cc1	GALR2 ag 73 (no result: Calb biofilm kill)
COc1ccccc1NS(=O)(=O)c1cc([N+](=O)[O-])ccc1N/N=C/c1c[nH]c2ccccc12	S1P2 blocker 62 (no result: Calb biofilm kill)
Nn1c(SCc2cccc(C(F)(F)F)c2)nnc1-c1ccco1	none
Cc1cccc(NC(=O)c2cc(S(=O)(=O)c3ccccc3)ccc2Cl)c1	none (no result: Calb biofilm kill)
Cc1ccc2nc(/C(C#N)=C\c3cc(C)n(-c4cccc([N+](=O)[O-])c4)c3C)[nH]c2c1	S1P2 agonist 17
COc1ccc(OC)c(C2=Nn3c(nnc3-c3cc(OC)c(OC)c(OC)c3)SC2)c1	S1P2 agonist 40
